SMILES strings stand for the structures. Records with an inconclusive call do not appear. Where a call stands in place of a potency, no number is given. The source made the active and inactive calls. Calls follow the shape of the full dose curve.
Potency is read from the fitted curve at half-maximal effect.

The experiment in a line: qHTS assay for small molecules that induce genotoxicity in human embryonic kidney cells expressing luciferase-tagged ATAD5 - cell viability (AID 651634). Also: nearly all actives have a fitted effect of over 25% in size. The settings on record: HEK293T ATAD5-luc cells viability, CellTiter-Fluor, 15.5 h; series mostly up to 83.3 µM. The source says: National Center for Advancing Translational Sciences [NCATS]
NIH Chemical Genomics Center [NCGC]
U.S. Environmental Protection Agency [EPA]
National Institutes of Environmental Health Sciences [NIEHS]
National Toxicology Program [NTP]
U.S. Food and Drug Administration [FDA]
Enhanced Level of Genome Instability Gene 1 (ELG1; human ATAD5) protein levels increase in response to various types of DNA damage. Using a luciferase reporter-gene tagged with ElG1, a cell-based assay [developed by Kyungjae Myung, NHGRI, NIH] was used to measure the induction of ATAD5 in human embryonic kidney cells (HEK293T). So, increase in luciferase activity can be used to identify the compounds that cause genetic stress. In addition to genotoxicity, these cells were also used to test for cytotoxicity by measuring the protease activity within live cells.
Tox21 Assay Protocol Summary:
For cytotoxicity screening, 2,000 cells in 5 uL/well were dispensed into white, solid-bottom 1536-well plates using a Multidrop Combi (Thermo Scientific) dispenser. Following transfer of 23 nL compound or DMSO vehicle by a pin tool, the plates were incubated 15.5 hr at 37C and 5% CO2. 1 ul CellTiter-Fluor reagent (Promega, Madison, WI) was then added to each plate and following 30 min incubation at 37C, fluorescence intensity was quantified on a ViewLux CCD-based plate reader.
(In general: In qHTS, concentration-response curves come from the screen itself.)
As for `CN1CCCN=C1COC(=O)C(O)(c1ccccc1)C1CCCCC1` (stereo not given), the Potency result is “inactive”.

For `C=Cc1ccc(S(=O)(=O)O)cc1`, the Potency entry is “inactive”. Under `Oc1cccc(Nc2ccccc2)c1` stands “inactive”. For `C[C@]1(Cn2ccnn2)[C@H](C(=O)O)N2C(=O)C[C@H]2S1(=O)=O`, the Potency result is “inactive”. With `CCOc1ccccc1O[C@H](c1ccccc1)[C@H]1CNCCO1` the entry was “inactive”; with `CC=C(Cl)Cl`, “inactive”. With `O=C(OC(=O)c1ccccc1)c1ccccc1` the entry was “inactive”. Under `CO[C@]1(NC(=O)CSC(F)F)C(=O)N2C(C(=O)O)=C(CSc3nnnn3CCO)CO[C@H]21` stands “inactive”; under `COc1cc(C(=O)NCCCCCC(=O)O)cc(OC)c1OC`, “inactive”; under `Cc1cc(O)ccc1O`, “inactive”. `NNC(=O)CP(=O)(c1ccccc1)c1ccccc1`: the Potency entry is “inactive”. Under `CO/N=C(/C(=O)N[C@@H]1C(=O)N2C(C(=O)O)=C(COC(N)=O)CS[C@H]12)c1ccco1` stands “inactive”; under `Cc1ccc(OC(=O)c2ccccc2O)cc1`, “inactive”. Under `CC(=O)OCC[N+](C)(C)C` stands “inactive”; under `CCC(=O)C1CC(C(C)C)CC=C1C` (stereo not given), “inactive”; under `O=C(O)CCCCCCCCCCCBr`, “inactive”.

For `CC(=O)Nc1cc(S(=O)(=O)O)cc2cc(S(=O)(=O)O)c(N=Nc3ccccc3)c(O)c12`, the Potency is 30.6 µM (active). With `CCCCC(CC)COP(=O)(O)O` (stereo not given) the entry was “inactive”; with `Cc1ccccc1S`, “inactive”; with `C=C(C)C(=O)OCCOCCOC(=O)C(=C)C`, “inactive”.

For `C=C(C)C(=O)OCCCCCCCCCCCCC`, the Potency entry is “inactive”.

In the case of `FC(F)(F)c1ccccc1Cl`, the Potency entry is “inactive”. With `CCOC(=O)OC(C)OC(=O)[C@@H]1N2C(=O)[C@@H](NC(=O)[C@H](N)c3ccccc3)[C@H]2SC1(C)C` (stereo not given in full) the entry was “inactive”; with `CC(=O)[C@H]1[C@H](C#N)C[C@H]2[C@@H]3CC=C4C[C@@H](O)CC[C@]4(C)[C@H]3CC[C@@]21C`, “inactive”; with `CCOC(=O)C1=C(C)NC(C)=C(C(=O)OC)C1c1cccc(Cl)c1Cl` (stereo not given), “inactive”. With `COC(=O)CCS` the entry was “inactive”; with `CCC1CO1` (stereo not given), “inactive”; with `CCC(OCCCOC)OC(C)=O` (stereo not given), “inactive”.

On to `CCOC(=O)c1ccccc1C(=C1C=C(Br)C(=O)C(Br)=C1)c1cc(Br)c(O)c(Br)c1`, for which the Potency was 40.7 µM (active).

Take `Cc1cccc(N(C)C(=S)Oc2ccc3c(c2)CCC3)c1`: the Potency entry is “inactive”. Under `CC/C=C1/OC(=O)c2ccccc21` stands “inactive”; under `O=c1[nH]ncc2ccccc12`, “inactive”. Under `CC(CN(C)C)C(C)(O)Cc1ccc(Cl)cc1` (stereo not given) stands “inactive”; under `CC1=Nc2ccc3ccccc3c2C1(C)C`, “inactive”; under `N#CCc1ccc(Cl)cc1Cl`, “inactive”. Under `OC(CCN1CCCC1)(c1ccccc1)C1CCCCC1` (stereo not given) stands “inactive”; under `COc1cc(Nc2c(C#N)cnc3cc(OCCCN4CCN(C)CC4)c(OC)cc23)c(Cl)cc1Cl`, 29.8 µM (active); under `CCCCN1CCCC1C(=O)Nc1c(C)cc(C)cc1C` (stereo not given), “inactive”. With `C=C(C)[C@@H]1CCC2=CCC[C@@H](C)[C@]2(C)C1`, the Potency entry was “inactive”. As for `CCN(CC)CCNC(=O)COc1ccc(OC)cc1`, the Potency result is “inactive”.

The values above are taken from PubChem BioAssay (Tox21).
